Each structure is given as a SMILES string. Among all 150,000 compounds or so, about 100 (0.067%) were called active. The sample holds actives, similar compounds and a random draw of the others, so the mix is not that of the screen. A number with no mark means an inactive call.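 How the source made its calls: active means inhibition above the mean plus 3 SD of compounds within the control limits, set per campaign (cut at about 38% in these data); inactive means the rest.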

This assay in a line: reduced ATP in mature Plasmodium gametocytes – ATP luminescence, HTS, primary screen (AID 743093).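 Further: 0% = DMSO wells and 100% = medium only without gametocytes.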 The conditions noted are these: P. falciparum stage V gametocytes, 24 h, at 10.9 µM, stronger effect = higher value.
The inhibition is the drop in the measured response relative to a control, in per cent. `COc1ccccc1C1=CC(=O)C[C@H](c2ccc(F)cc2)C1`: the inhibition is -32.5%.

As to `CC1=CC(C)(C)NC(=S)N1NC(=O)c1ccccc1Cl`, the inhibition was -21.8%.

As to `CCOC(=O)C1=C(c2ccc(OC)cc2)C(=O)c2ccccc2C1=O`, the inhibition is -27.7%.

As for `CCOCCn1[nH]c2ccccc2c1=O`, the inhibition was -10.4%.

For the molecule `O=C1C=C(c2cccc(Cl)c2O)C[C@@H](c2ccc(F)cc2)C1`, the inhibition was -16.5%.

For the molecule `CCOC(=O)CSc1nc(C)c(Oc2ccc(Cl)cc2Cl)c(=O)[nH]1`, the inhibition was -4.17%.

On to `CC(C)(C)OC(=O)Nc1ccc([C@@H](NC(=O)OC(C)(C)C)C(=O)OC(C)(C)C)cc1`, for which the inhibition is -5.54%.

In the case of `CCCCC(CC)CNCc1cccn1CCN1CCOCC1` (stereo not drawn), the inhibition is -25.6%.

Take `O=Cc1c(NCCCN2CCCC2=O)c2ccccc2[nH]c1=O`: the inhibition is -5.27%.

With `COc1ccc(NC(=O)C2=NNC(=O)CC2)cc1S(=O)(=O)N1CCCCC1`, the inhibition was 3.13%.

Regarding `O=C1C(=O)N(CCCO)C(c2ccccc2)/C1=C(\O)c1ccc(Br)cc1` (stereo not drawn), the inhibition was 2.05%.

For `CCCNC(=S)N1CCC(NC(=O)c2ccc(OC)cc2)CC1`, the inhibition is -3.26%.

Regarding `COc1ccccc1-c1oc2ccccc2c1C#CCCCCO`, the inhibition is 7.1%.

Turning to `CN(Cc1ccccc1)Cc1ccccc1F`, the inhibition is 19.5%.

Turning to `CCOC(=O)c1c(N)sc2c1CCCC2=O`, the inhibition was -6.75%.

For `Cc1ccc(S(=O)(=O)Nc2nc(C)cc(-n3nc(C)cc3C)n2)cc1`, the inhibition is 10.5%.

In the case of `CCOC(=O)c1c(C)[nH]c2c1-c1ccccc1C(=O)C2=O`, the inhibition is 50.2% (active).

Take `O=C(NC(=O)N1CCSCC1)c1c(Cl)cccc1Cl`: the inhibition is -10.9%.

As to `CC(C)=CCN1CCN(CCCc2ccccc2)CC1CCO` (stereo not drawn), the inhibition was 26.8%.

Consider `COc1ccc(NC(=O)CS(=O)(=O)c2ccccc2)cc1`, for which the inhibition is 34.6%.

For `CCOC(=O)c1c(C)[nH]c(=S)c(C#N)c1-c1ccccc1`, the inhibition is -28.7%.

As for `O=C(Cc1c(F)cccc1Cl)Nc1ccc(-n2cnnn2)cc1`, the inhibition is 4.22%.

Consider `COc1ccc(Cc2cc(-c3ccc(F)cc3)n[nH]c2=O)cc1`, for which the inhibition was -14.6%.

Regarding `Cc1ccc(-c2ccnc3[nH]n(-c4ccccc4)c(=O)c23)cc1`, the inhibition was -20.9%.

For the molecule `COc1cc(NC(=O)c2ccc(CNc3c(N4CCCC4)c(=O)c3=O)cc2)cc(OC)c1OC`, the inhibition is -11.3%.

For `COc1ccc(N2CCN(C(=O)c3cccs3)CC2)cc1`, the inhibition is -16.6%.

Regarding `Cc1nc([N+](=O)[O-])cn1CC(=O)Nc1ccc(Cl)cc1`, the inhibition is 2.38%.

As to `CCOc1cc2ccccc2cc1C(=O)Nc1ccccn1`, the inhibition is 3.24%.

Turning to `Nc1cccnc1Sc1ccccc1`, the inhibition is -1.9%.

In the case of `Cc1cc(-c2n[nH]c(=S)n2/N=C/c2ccco2)n[nH]1`, the inhibition was 9.38%.

Turning to `CCOC(=O)c1cnc(COc2ccccc2Cl)[nH]c1=O`, the inhibition is -10.2%.

In the case of `COC(=O)[C@]1(C)N[C@H](c2ccc(-c3ccc(Cl)c(Cl)c3)cc2)[C@@H]2C(=O)N(C)C(=O)[C@@H]21`, the inhibition is 15.7%.

On to `COc1ccc(OC)c(C(=O)NC(CC(N)=O)c2ccc(N3CCC(N4CCCCC4)CC3)c([N+](=O)[O-])c2)c1` (stereo not drawn), for which the inhibition was 0.29%.

As for `O=C(COc1ccccc1)N1CCN=C1SCc1cccc(F)c1`, the inhibition was 8.04%.

As to `CCc1ccc(NC(=O)N[C@H](C(=O)O)C(C)CC)cc1` (stereo partly drawn), the inhibition was -3.41%.

Regarding `CCc1nnc(NS(=O)(=O)c2ccc(NC(=O)c3cccc(OC(F)(F)C(F)F)c3)cc2)s1`, the inhibition is -3.99%.

Take `O=C(Nc1nnc(CCN2CCCCC2)s1)c1cccc(Cl)c1`: the inhibition was 7.08%.

On to `Cc1ccc2c(O)c(Cc3ccccc3)c(=O)[nH]c2n1`, for which the inhibition was -11.8%.

With `O=C1CC(=O)Nc2cc(S(=O)(=O)N3CCN(c4cccc(C(F)(F)F)c4)CC3)ccc2N1`, the inhibition is 38.8% (active).

`Nc1cc(N)nc(SCc2cccc(F)c2)n1`: the inhibition was -27.3%.

On to `CCc1cc(CNC(=O)CC2C(=O)NCCN2Cc2ccccc2C(F)(F)F)on1` (stereo not drawn), for which the inhibition is -0.11%.

For `COc1ccc(CN(Cc2ccc(OC)cc2)C(=O)c2cccs2)cc1`, the inhibition is 2.88%.

Consider `COc1ccc(-c2cc3ncccc3cn2)cc1`, for which the inhibition is -25%.

Turning to `CCc1nc(N2CCN(C(C)=O)CC2)c2c3c(sc2n1)CCCC3`, the inhibition was -2.91%.

As to `COc1ccc(-c2c(C#Cc3ccccc3)c3ccccc3n2C)cc1`, the inhibition is -4.41%.

As to `CN1CCN(c2ccc(S(=O)(=O)N3CCOCC3)cc2NC(=O)CCc2ccccc2)CC1`, the inhibition is -2.86%.

In the case of `CCOC(=O)C1(CCOc2ccccc2)CCN(Cc2cc(OC)cc(OC)c2)CC1`, the inhibition was 9.31%.

`C=CC[C@@H](CC(=O)N[C@@H](CO)Cc1ccccc1)C(=O)NCCOC(=O)[C@@H](CC=C)CC(=O)OC(C)(C)C`: the inhibition was -18.1%.

Regarding `Cc1cccc(NC(=O)C(C)SCc2ccccc2)c1` (stereo not drawn), the inhibition was -2.36%.

`COc1ccc(CCNC(=O)C2CCCN2C(=O)Nc2ccccc2)cc1OC` (stereo not drawn): the inhibition is 11.4%.

With `CCN(CC)CCCNC(=S)N(CCO)Cc1cc2cc3c(cc2[nH]c1=O)OCO3`, the inhibition is 4.58%.

For the molecule `O=C(O)CCC(=O)N(Cc1ccccc1)Cc1ccccc1`, the inhibition is -4.24%.

On to `CCC(C(=O)NCCC(C)C)N(Cc1ccccc1Cl)C(=O)c1snc(C(N)=O)c1N` (stereo not drawn), for which the inhibition is -26.1%.

`COc1ccc(C(C)NC(=O)C2CCCC2)cc1` (stereo not drawn): the inhibition was 7.38%.

With `COC(=O)c1ccc(COc2ccc(/C=N/NC(=O)C(=O)Nc3ccc(OC)cc3)cc2OC)o1`, the inhibition is 2.74%.

Consider `Oc1c(Br)cc(/C=N/NC(=S)NCC2CCCO2)cc1Br` (stereo not drawn), for which the inhibition was -1.52%.

Turning to `Cc1ccccc1Nc1c(-c2ccccc2)nc2ncccn12`, the inhibition was -29.5%.

On to `O=S(=O)(c1ccc(Cl)cc1)N1CCCN(c2ccc(C(F)(F)F)cn2)CC1`, for which the inhibition is -9.4%.

For `O=C(Cc1c(F)cccc1Cl)Nc1ncc([N+](=O)[O-])s1`, the inhibition was 39.5% (active).

With `COc1ccc(N(CC(=O)NCCSCc2cccc(Cl)c2)S(C)(=O)=O)cc1`, the inhibition was 1.88%.

`CCOC(=O)[C@H]1[C@H]2COc3cc(OC)ccc3[C@@H]2N2C(=O)CN(Cc3ccc(Cl)cc3)C(=O)[C@@]12C`: the inhibition is -23.5%.

As to `CC(C)CCN1NC2(CCC(C)CC2)NC1=S` (stereo not drawn), the inhibition is 0.86%.

As to `Cc1ccc(C)c(SCc2nc3sc(C(=O)O)c(C)c3c(=O)[nH]2)c1`, the inhibition was 8.97%.

On to `Cc1cccc(NC(=O)COC(=O)CCc2ccccc2)c1C`, for which the inhibition was -7.45%.

In the case of `CC(=O)NS(=O)(=O)c1ccc2c(c1)Cc1cc(S(=O)(=O)NC(C)=O)ccc1-2`, the inhibition was -9.24%.

Turning to `COc1cccc(CNc2ncc(-c3ccccc3)n2C)c1`, the inhibition is -4.96%.

As to `COc1cccc2oc(CCc3ccccc3)cc(=O)c12`, the inhibition was -20%.

As to `O=C1N[C@@H](Cc2ccccc2)C(=O)N2[C@H]1C[C@]1(Br)c3ccccc3N(S(=O)(=O)c3ccccc3)[C@H]21`, the inhibition was 12.6%.

For the molecule `CN(Cc1ccccc1)C(=O)c1ccc(COc2ccccc2)cc1`, the inhibition is -8.25%.

For `COc1ccccc1-n1cn[nH]c1=S`, the inhibition is 2.72%.

As for `COC(=O)c1ccc(COc2cc([N+](=O)[O-])cc3cccnc23)cc1`, the inhibition was 2.3%.

`Clc1ccc(C[n+]2cc(-c3ccccc3)n3c2CCC3)cc1`: the inhibition was 1.51%.

Consider `COc1ccc(S(=O)(=O)NCCCc2ccccc2)cc1`, for which the inhibition is -6.3%.

As for `CC(=O)Nc1ccc(Oc2ccc3c(c2)C(=O)NC3=O)cc1`, the inhibition is 10.6%.

Turning to `COc1ccccc1-c1nnc(-c2ccc(F)cc2)o1`, the inhibition is -17.9%.

On to `COc1ccc(CCN2C(=O)C(C)=C(C)C2=O)cc1OC`, for which the inhibition is -7.13%.

Regarding `O=C(CCCCO)c1ccc(O)c(Cl)c1`, the inhibition is -2.03%.

Turning to `CC(C)Cc1nnc(NC(=O)CCc2ccccc2)s1`, the inhibition was -5.6%.

On to `Cc1c(CN2CC[C@@H](N3CCN(c4ccccn4)CC3)[C@H](O)C2)[nH]c2ccc(F)cc12`, for which the inhibition was -10.1%.

For the molecule `COC(=O)C1(CCSC)NC(c2ccc(OC)cc2OC)C2C(=O)N(c3cccc(C(C)=O)c3)C(=O)C21` (stereo not drawn), the inhibition is 15.8%.

`CCC(=O)Nc1ccc(C(=O)NNC(=O)c2ccc(Cl)cc2)cc1`: the inhibition is 1.21%.

In the case of `COc1cc2c(cc1OC)C(c1ccccc1Br)NC(=O)C2` (stereo not drawn), the inhibition was 1.27%.

Consider `Cc1ccc(S(=O)(=O)NCCCn2ccnc2)cc1C(=O)NC(C)C`, for which the inhibition was 2.4%.

As for `Cc1ccc(C(=O)NNC2=Nc3cc([N+](=O)[O-])ccc3OC2)cc1`, the inhibition is 5.16%.

`CCC(CO)Oc1cc(NC(=O)c2cccc(F)c2)c2ncn(C(C)C)c2c1` (stereo not drawn): the inhibition was -8.65%.

On to `O=c1[nH]cnc(O)c1C(c1ccc(F)cc1)c1c(O)nc[nH]c1=O`, for which the inhibition was 0.56%.

On to `O=C(N[C@@H](Cc1ccccc1)C(=O)OCc1ccccc1)c1nc[nH]c1C(=O)N[C@@H](Cc1ccccc1)C(=O)OCc1ccccc1`, for which the inhibition is 0.44%.

For the molecule `CN(c1ccccn1)c1ncnc2[nH]ncc12`, the inhibition is 2.58%.

Take `CCCc1nc2oc3c(=O)[nH]cnc3c2c2c1COC(C)(C)C2`: the inhibition is 8.46%.

For the molecule `Cc1cc(F)ccc1N1CCC(N2CCN(C)C(CCO)C2)CC1` (stereo not drawn), the inhibition was -11.3%.

As for `CC(=O)Cn1cnc2c(cnn2-c2ccccc2)c1=O`, the inhibition was 2.17%.

Regarding `Cc1cc(C)cc(NC(=O)NC2CCN(CC(=O)Nc3cccc(Cl)c3C)CC2)c1`, the inhibition was -10.3%.

Turning to `CC(C)(C)OC(=O)C[C@H]1C/C=C\C[C@@H](CC(=O)N[C@H](CO)Cc2ccccc2)C(=O)NC[C@@H](c2ccccc2)OC1=O`, the inhibition was 20.4%.

The values above are taken from PubChem BioAssay AID743093 (The Scripps Research Institute Molecular Screening Center, 2013).
